Screening results from PubChem BioAssay.
PLK1 PBD inh – qHTS for Inhibitors of PLK1-PDB (polo-like kinase 1 - polo-box domain): Primary Screen. actives 2.8% (n = 360,000). Serine/threonine-protein kinase PLK1 (Homo sapiens), P53350. Plk1 PBD binding of FITC phosphopeptide, fluorescence polarization. Potency, µM, for inactives: max response, negative = inhibition, hits mostly inhibitors; note: series mostly up to about 57 µM; nearly all actives have a fitted effect of over 65% in size
TDP1 cell CPT – qHTS for Inhibitors of human tyrosyl-DNA phosphodiesterase 1 (TDP1): qHTS in cells in presence of CPT. chicken DT40 Tdp1-/-;hTDP1 cells + 20 nM CPT, ATP luminescence, 48 h. actives 12% (n = 420,000). Potency, µM (series often up to 46.2 µM), for the others: at the highest dose activity change, negative = growth inhibition, most hits filed as inhibitors; note: nearly all actives have a fitted effect of over 55% in size
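Chicken DT40 Tdp1-/- cells stably complemented with human TDP1 were seeded at 400 cells/well in medium containing 20 nM camptothecin, exposed to pin-transferred compounds, and grown at 37 °C for at least 48 hr. Viability was read as ATP luminescence.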
VDR inh – Inhibitors of the vitamin D receptor (VDR): qHTS; Potency, µM, for inactives: max response, negative = inhibition, actives largely listed as inhibitors; actives 0.93% (n = 400,000); AID 504847, 2011; Vitamin D3 receptor (Homo sapiens), P11473; VDR-SRC2-3 peptide fluorescence polarization, 2 h
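After 23 nl compound addition and a short centrifugation, plates sat for 2 hours at ambient temperature; polarization of fluorescence then indicated loss of VDR binding to peptide SRC2-3.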
DT40 TDP1 no CPT – qHTS for Inhibitors of human tyrosyl-DNA phosphodiesterase 1 (TDP1): qHTS in cells in absence of CPT | DT40 Tdp1-/- hTDP1 cells, no CPT, ATP luminescence, 48 h | Potency, µM (titrated, usually from 46.2 µM), for inactives: at the top dose activity change, negative = growth inhibition, actives largely listed as inhibitors | actives 15% (n = 420,000) | AID 686978, 2013; note: nearly all actives have a fitted effect of over 55% in size
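No-CPT arm: Tdp1-/-;hTDP1 DT40 cells (400/well) plus compounds, incubated ≥48 hr at 37 °C. Readout CellTiter-Glo luminescence.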
GCN5L2 inh – qHTS Assay for Inhibitors of GCN5L2 | Histone acetyltransferase KAT2A (Homo sapiens), Q92830 | GCN5L2 HAT assay, ThioGlo1 CoA-SH fluorescence | Potency, µM (highest dose often 58.9 µM), for the others: at the highest dose activity change, negative = inhibition, usual class: inhibitors | actives 0.21% (n = 390,000) | AID 504327, 2011
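GCN5L2 (20nM final) in 50mM HEPES, 0.1mM EDTA pH 7.5, 0.01% Tween-20 was preincubated 15 min at room temperature with compound, then given ThioGlo1 (50uM), H3(1-25) peptide (75uM) and acetyl-CoA (70uM); CoA-thiol fluorescence (Ex340/Em540) was read at 0 and 20 min.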
TDP1 inh – qHTS Assay for Inhibitors of Tyrosyl-DNA Phosphodiesterase (TDP1) | Potency, µM (series often up to 130 µM), for the others: at the highest dose activity change, negative = inhibition, usual class: inhibitors | recombinant TDP1, AlphaScreen DNA substrate cleavage | Tyrosyl-DNA phosphodiesterase 1 (Homo sapiens), Q9NUW8 | AID 485290, 2010 | actives 0.28% (n = 350,000); note: nearly all actives have a fitted effect of over 40% in size
Target sequence (Q9NUW8 whole entry, looked up): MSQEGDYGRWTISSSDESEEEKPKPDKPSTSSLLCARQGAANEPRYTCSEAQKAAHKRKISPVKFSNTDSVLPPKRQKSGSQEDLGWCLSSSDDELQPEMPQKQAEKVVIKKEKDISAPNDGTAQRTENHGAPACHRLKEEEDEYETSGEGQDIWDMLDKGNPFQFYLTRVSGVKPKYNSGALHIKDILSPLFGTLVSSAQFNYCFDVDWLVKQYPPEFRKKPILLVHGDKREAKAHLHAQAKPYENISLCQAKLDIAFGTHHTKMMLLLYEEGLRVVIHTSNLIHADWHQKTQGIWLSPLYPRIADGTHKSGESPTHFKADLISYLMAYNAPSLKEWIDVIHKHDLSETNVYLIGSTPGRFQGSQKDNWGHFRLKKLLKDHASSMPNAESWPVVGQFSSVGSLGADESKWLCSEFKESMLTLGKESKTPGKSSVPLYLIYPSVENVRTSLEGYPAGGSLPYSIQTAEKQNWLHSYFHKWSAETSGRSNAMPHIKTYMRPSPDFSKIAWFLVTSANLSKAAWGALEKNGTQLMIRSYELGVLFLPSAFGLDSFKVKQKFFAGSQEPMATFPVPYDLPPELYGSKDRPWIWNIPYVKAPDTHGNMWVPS
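Signal: AlphaScreen proximity between streptavidin donor and anti-FITC acceptor beads on intact substrate. Reaction: Tdp1 1 nM, substrate 15 nM final, 5 min RT after 15 min compound preincubation.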
Numbers without * were called inactive; ? = inconclusive; . = no result shown; [ ] = remark or other dose. Rows were chosen to be rich in hits. Some 18% of all compounds tested hit in one or more screens of this group. Calls come from the whole dose curve; as a rule, active = well fitted curve in the direction sought with a large enough effect; inconclusive = small, poorly fitted or top-dose-only effect, or another doubt; inactive = no such curve, though single readings can be large; an effect the other way counts as inactive or inconclusive. % is set by controls: 0 for no effect and ±100 for the full control effect; potency is the fitted concentration of half-maximal effect.

SMILES	PLK1 PBD inh	TDP1 cell CPT	VDR inh	DT40 TDP1 no CPT	GCN5L2 inh	TDP1 inh
Cc1cccc(C)c1NC(=O)C(CCc1ccccc1)n1c(=O)c(-c2cc3ccccc3[nH]2)nc2ccccc21 (centres undefined)	-12.7%	7.31µM*	.	6.51µM*	.	.
COc1cccc(Nc2cc(-c3ccccc3)nc(C)n2)c1	.	?	9.7%	?	-12.6%	-0.5%
N#CC1=C(SCC(N)=O)NC2=C(C(=O)c3ccccc32)C1c1ccc(Cl)cc1 (centres undefined)	?	29.1µM*	-11.9%	16.4µM*	32.8%	3.9%
CCOc1ccc2ccccc2c1/C=N/NC(=O)c1cc(C)[nH]n1	-9.4%	-4.2%	-3.1%	8.8%	-6.9%	.
C/C1=C2/[N-]C(C(CC(N)=O)[C@@]2(C)CCC(=O)NCC(C)OP(=O)([O-])O[C@H]2[C@@H](O)[C@@H](n3cnc4cc(C)c(C)cc43)O[C@@H]2CO)[C@]2(C)N=C(/C(C)=C3N=C(/C=C4N=C1C(CCC(N)=O)C\4(C)C)[C@@H](CCC(N)=O)[C@]\3(C)CC(N)=O)[C@@H](CCC(N)=O)[C@]2(C)CC(N)=O.CC(=O)O.[Co] (some centres undefined)	.	.	10µM*	.	-16.0%	.
CCN(CC(=O)Nc1c(F)cccc1F)C(=O)c1cccnc1Sc1ccccc1	-5.3%	-14.0%	-19.1%	-11.1%	2.1%	8.3%
Cc1ccc(NC(=O)CSC(C)C(=O)OCC(=O)N2CCN(C(=O)c3ccco3)CC2)cc1 (centres undefined)	-8.1%	-9.0%	-19.5%	1.0%	-0.4%	.
CC1CCc2sc(C(=O)NCc3ccccn3)cc2C1 (centres undefined)	-3.1%	18.4µM*	-9.5%	16.4µM*	0.0%	.
c1csc(CNc2nc(NCC3CCCCC3)c3sccc3n2)c1	-0.6%	5.8µM*	.	9.2µM*	.	.
O=C1NC(=O)/C(=C\c2ccc(Cl)cc2Cl)N1	-2.5%	7.7%	7.5%	-7.4%	.	.
Cn1c(=O)c2c(nc(CN3CCN(c4cccc(Cl)c4)CC3)n2CCc2ccccc2)n(C)c1=O	-9.4%	13µM*	-4.0%	10.3µM*	.	.
COc1cccc(-c2ccc3ncnc(Nc4ccccc4)c3c2)c1	.	?	-16.2%	?	-15.7%	.
O=C(c1ccco1)N1CCC2(CC1)CN(c1cccc(-c3ccccc3)c1)C2	.	23.1µM*	?	13µM*	-19.2%	.
Cc1ccc2c(c1)CCCN2C(=O)c1cnn2c1NC(=C1CC1)C=C2C(F)F	.	10µM*	.	10µM*	.	.
C#CCOCCOCCOCCNc1nc(N2CCOCC2)nc(N2CCN(C(=O)Cn3cc(CCCCN)nn3)CC2)n1	4.4%	4.8%	6.7%	0.0%	.	.
COc1ccc(OC)c(NC(=O)Cc2csc(NC(=O)Nc3ccccc3OC)n2)c1	-11.0%	?	-13.1%	20.6µM*	-21.4%	.
Cc1c(C(=O)NC(C)C)c(-c2ccccc2)nn1-c1ccccc1	-19.7%	-4.7%	4.5%	-19.7%	-1.1%	0.0%
CC(=O)Nc1ccc(NC(=O)c2c(C)nn(Cc3ccccc3)c2Cl)cc1	-3.8%	13µM*	-3.0%	1.16µM*	-18.7%	-0.1%
CC(C)(C)c1nc2ccccc2c2nnc(SCC(=O)NCc3ccco3)n12	-6.1%	?	-6.3%	?	-5.7%	8.2%
CCOC(=O)CNC(=O)C1(NC(=O)CNC(=O)OCc2ccccc2)CCCC1	1.5%	0.8%	-5.8%	-0.1%	.	.
CC(=O)c1cccc(NC(=O)Cc2cccs2)c1	-7.3%	-1.8%	17.0%	-21.2%	-3.5%	1.0%
CCN(C(=O)c1cc2c(s1)-c1c(C)cccc1OC2)c1ccccc1F	.	20.6µM*	-16.2%	20.6µM*	-6.5%	.
O=C([C@H]1O[C@@H](n2ccc(=O)[nH]c2=O)[C@H](O)[C@@H]1O)N1CCN(c2ccc(Cl)cn2)CC1	-13.7%	1.2%	.	2.4%	.	.
Cc1cc(=O)oc2cc(OCC(=O)NCc3ccccn3)ccc12	-16.2%	-1.3%	-7.2%	3.0%	-6.7%	-1.9%
O=C(CCNS(=O)(=O)c1ccc2c(c1)CCN2C(=O)C1CC1)N1CCN(c2ccccc2F)CC1	.	13µM*	3.0%	11.6µM*	0.4%	4.4%
SMILES	PLK1 PBD inh	TDP1 cell CPT	VDR inh	DT40 TDP1 no CPT	GCN5L2 inh	TDP1 inh
O=C(CN(C(=O)c1csnn1)c1ccc(Cl)cc1)NCCc1ccccc1	0.3%	5.5%	17.6%	-0.8%	-2.4%	8.7%
Cc1cc(C)cc(NC(=O)[C@H](NC(=O)[C@@H]2Cc3ccccc3CN2)c2ccccc2)c1	-10.4%	?	-2.8%	25.9µM*	-3.1%	8.0%
COC(=O)C1=CN(c2ccc3c(c2)OCO3)C(N)=C(C#N)C1c1ccc(-c2ccccc2)cc1 (centres undefined)	-10.0%	5.8µM*	.	6.51µM*	.	.
COc1cccc(-n2nc(-c3ccnn3-c3cccc(Cl)c3)c(=O)n(C)c2=O)c1	2.2%	23.1µM*	-10.6%	16.4µM*	5.0%	-1.9%
O=C(COC(=O)/C=C/c1ccc(C(F)(F)F)cc1)NC1CCS(=O)(=O)C1 (centres undefined)	-4.9%	?	-1.7%	20.6µM*	-11.1%	-1.8%[0.505 µM]
COc1ccc(N2CCN(Cc3nc4c(c(=O)[nH]c(=O)n4C)n3CC(C)C)CC2)cc1	.	-5.1%	-9.7%	-6.9%	-3.5%	-1.3%
O=C1C(c2ccccc2)C(c2ccccc2)NC(c2ccccc2)C1c1ccccc1 (centres undefined)	-2.9%	?	6.5%	23.1µM*	-13.3%	-2.9%
Cc1ccc(C2NC(c3ccc(C)cc3)C(C)C(=O)C2C)cc1 (centres undefined)	6.0%	?	-8.7%	?	-3.7%	-3.6%
CCn1c2ccc(C)cc2c2nnc(SCCN3CCCCC3)nc21	-23.6%	?	-22.5%	16.4µM*	-6.4%	.
O=C(Nc1ccc(F)c(F)c1)c1cnn2c1NC(=C1CC1)C=C2C(F)F	.	16.1%	.	-17.9%	.	.
Cc1ccc(C)c(N2CCN(CCCNC(=O)CCC(=O)N3CCOc4ccc(Cl)cc43)CC2)c1	.	.	.	.	-2.9%	6.2%
COc1cc(-c2nc(SCC(=O)Nc3ccc4c(c3)OCO4)c(-c3ccccc3)[nH]2)cc(OC)c1OC	.	?	29.9%	16.4µM*	-13.9%	7.5%
O=C(NCc1ccco1)c1cc2cc(Br)ccc2o1	10.6µM*	?	89.1µM*	?	-13.4%	1.8%
COc1ccc(NC2CCCN(C(=O)c3ccccc3C(F)(F)F)C2)cc1 (centres undefined)	0.4%	-19.8%	9.2%	?	-10.2%	7.2%[56.1 µM]
O=C(CSc1nc(-c2ccccc2)[nH]c1-c1ccccc1)Nc1ccc2c(c1)OCO2	.	20.6µM*	9.4%	14.6µM*	0.9%	10.0%
Cc1ccc(Cl)cc1NC(=S)N(CCN(C)C)C(C)c1ccccn1 (centres undefined)	4.6%	1.2%	-11.8%	0.1%	-7.5%	4.6%
